In PubChem BioAssay (NCI):
About 83,000 compounds went through this panel and 20% of them were active in at least one assay; those are over-represented in the sample as a whole.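 Compound tested at a single concentration for 48 hours in 96-well plates; a percent growth value below 10 was scored as active.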 Values without a mark were called inactive. Active and inactive are the calls of the source.

system: SK-MEL-28 melanoma; assay: NCI-60 one-dose screen, 48 h (100 = growth as untreated, 0 = no growth, -100 = all killed); conditions: 10 µM unless noted

Question: COc1c(F)ccc(C(=O)Nc2ccc3nc(NC(=O)C4CCCN(S(=O)(=O)c5ccc(Cl)cc5)C4)sc3c2)c1F (stereo not drawn) was tested. Which growth did it give?
Answer: Its growth is 89.4%.

Question: How did the growth turn out when O=C(N1c2ccccc2Sc2ccccc21)n1ccc2cccnc21 was run?
Answer: Its growth is 76.9%.

Question: For Cn1cc(-c2cc(N)n3nc(-c4cn(C)c5ncc(Br)cc45)cc3n2)c2cc(Br)cnc21, which growth is on record?
Answer: The growth was -49.9% (active).

Question: How did the growth turn out when CC1=C(C#N)C2=NNCC(c3ccccc3)=NN2C(c2ccccc2)=C1 was run?
Answer: Its growth is 109%.

Question: How did the growth turn out when C=C1CC[C@@H]2[C@]3(C)COC(c4cn[nH]c4-c4ccc(F)cc4)O[C@@H]3CC[C@@]2(C)[C@@H]1C/C=C1/C(=O)OCC1O (stereo partly drawn) was run?
Answer: Its growth is -75.6% (active).

system: SK-MEL-2 melanoma; assay: as above; conditions: 10 µM unless noted

Question: Which growth does the source give for Cn1cc(-c2cc3nc(-c4cn(C)c5ncccc45)cc(N)n3n2)c2cc(Cl)ccc21 here?
Answer: Its growth is -80% (active).

Question: How did the growth turn out when CC12CC[C@@H]3[C@]4(C)COC(c5c(F)cccc5F)O[C@@H]4CC[C@@]3(C)[C@@H]1CC(C1=CCOC1=O)O2 (stereo partly drawn) was run?
Answer: The growth was 81.2%.

Question: For Cc1nc(Nc2ncc(C(=O)Nc3c(C)cccc3Cl)s2)cc(N2CCN(CCCNC(=O)COc3ccc(C4CCC(=O)NC4=O)cc3)CC2)n1 (stereo not drawn), which growth is on record?
Answer: The growth was 109%.

Question: Cn1cc(NC(=O)c2cc(NC(=O)c3ccc(/C=C/c4ccccc4)cc3)cn2C)cc1C(=O)NCCCN1CCOCC1 was tested. Which growth did it give?
Answer: The growth was 99.6%.

Question: Which growth does the source give for Cc1ccccc1[C@H]1C(C(=O)c2ccc(Cl)cc2)C2(N[C@@H]1c1ccccc1)C(=O)Nc1ccc(Br)cc12 (stereo partly drawn) here?
Answer: Its growth is -11.2% (active).

Question: With Brc1ccc(N/N=C/c2c[nH]c3ccc(Br)cc23)nc1 as the compound, how does the growth read?
Answer: The growth was -57% (active).

Question: C=C1CCC2C3(C)COC(c4ccccc4)OC3CCC2(C)C1CC(Sc1ccccc1)C1=CCOC1=O (stereo not drawn) was tested. Which growth did it give?
Answer: Its growth is 59.4%.

Question: For Clc1cccc(N/N=C/c2c[nH]c3ccc(Br)cc23)n1, which growth is on record?
Answer: The growth was 27.4%.

Question: Which growth does the source give for COc1c(F)ccc(C(=O)Nc2ccc3nc(NC(=O)C4CCCN(S(=O)(=O)c5cccc(C(F)(F)F)c5)C4)sc3c2)c1F (stereo not drawn) here?
Answer: Its growth is 83.8%.

Question: O=c1oc2ccc(Br)cc2cc1C1=CSc2nc3sc4c(c3c(=O)n2N=C1)CCCC4 was tested. Which growth did it give?
Answer: Its growth is 98.6%.

Question: How did the growth turn out when CC(=O)/C=C/c1cccc2c1C(=O)NC(C)(c1cc3cc(Br)ccc3oc1=O)N2 (stereo not drawn) was run?
Answer: Its growth is -0.79% (active).

Question: For O=c1[nH]c(=O)c2c(-c3cc4ccccc4oc3=O)ccnc2[nH]1, which growth is on record?
Answer: The growth was 82.6%.

Question: How did the growth turn out when O=C(/C=C/Nc1ccc2oc(=O)ccc2c1)c1cc2cc(Br)ccc2oc1=O was run?
Answer: The growth was 107%.

Question: For CC1(c2cc3cc(Cl)ccc3oc2=O)NC(=O)c2c(/C=C/C(=O)OC3CC4CCC3(C)C4(C)C)cccc2N1 (stereo not drawn), which growth is on record?
Answer: The growth was 53.7%.

Question: How did the growth turn out when COc1ccc(-c2ccnc(SCc3cc4ccccc4[nH]c3=O)n2)cc1OC was run?
Answer: Its growth is 17.4%.

Question: CC12CC[C@@H]3[C@]4(C)COC(c5cn[nH]c5-c5cccc(Br)c5)O[C@@H]4CC[C@@]3(C)[C@@H]1CC(C1=CCOC1=O)O2 (stereo partly drawn) was tested. Which growth did it give?
Answer: The growth was 31.6%.

Question: How did the growth turn out when O=C(c1ccc(OCCN2CCOCC2)cc1)C1[C@H](c2ccc(Cl)cc2)[C@@H](c2ccccc2)NC12C(=O)Nc1ccc(Br)cc12 (stereo partly drawn) was run?
Answer: The growth was 28.3%.

Question: With COc1ccc2c(c1)c(/C=N/Nc1ccc3ccccc3n1)cn2C as the compound, how does the growth read?
Answer: The growth was 81.8%.

Question: For CN(C)CCOc1ccc(C(=O)C2[C@H](c3ccc(Cl)cc3)[C@@H](c3ccccc3)NC23C(=O)Nc2ccc(Br)cc23)cc1 (stereo partly drawn), which growth is on record?
Answer: The growth was 54.1%.

Question: O=c1[nH]c2ccc(Cl)cc2cc1CSc1nccc(-c2ccc(Cl)cc2)n1 was tested. Which growth did it give?
Answer: The growth was 34.5%.

Question: Which growth does the source give for COc1cccc(/C=C/c2nc3ccccc3c(=O)n2CC(=O)Nc2ccc(Cl)cc2)c1 here?
Answer: The growth was 111%.

Question: CCCSc1nc(Nc2ccc(S(N)(=O)=O)cc2)c(C#N)c(-c2cc(OC)c(OC)c(OC)c2)n1 was tested. Which growth did it give?
Answer: The growth was 43%.

Question: For CC(/C=C1\SC(=S)N(CCCC(=O)NC(CC(C)C)C(=O)O)C1=O)=C\c1ccccc1 (stereo not drawn), which growth is on record?
Answer: The growth was 101%.

Question: With COc1ccc(/C=C/c2nc3ccccc3c(=O)n2CC(=O)Nc2ccc(Cl)cc2)cc1 as the compound, how does the growth read?
Answer: Its growth is 99.9%.

Question: For Cn1cc(-c2cc3nc(-c4cn(C)c5ncc(Br)cc45)cc(N)n3n2)c2cc(Cl)ccc21, which growth is on record?
Answer: The growth was -76% (active).

Question: With Cn1cc(-c2cc(N)n3nc(-c4cn(C)c5ncccc45)cc3n2)c2cccnc21 as the compound, how does the growth read?
Answer: Its growth is 95.8%.

Question: Cc1ccc([C@H]2C(C(=O)c3ccc(Cl)cc3)C3(N[C@@H]2c2ccccc2)C(=O)Nc2ccc(Cl)cc23)cc1 (stereo partly drawn) was tested. Which growth did it give?
Answer: Its growth is 49.9%.

Question: For O=C(Cn1c(/C=C/c2ccccc2)nc2ccccc2c1=O)Nc1ccc(Cl)cc1, which growth is on record?
Answer: The growth was 114%.

Question: CC12CC[C@@H]3[C@]4(C)COC(c5cn[nH]c5-c5cccc(Cl)c5)O[C@@H]4CC[C@@]3(C)[C@@H]1CC(C1=CCOC1=O)O2 (stereo partly drawn) was tested. Which growth did it give?
Answer: The growth was 42.4%.

Question: With CCCCSc1nc(Nc2ccc(S(N)(=O)=O)cc2)c(C#N)c(-c2cc(OC)c(OC)c(OC)c2)n1 as the compound, how does the growth read?
Answer: The growth was 87.7%.

Question: For CCOC(=O)/C=C/c1cccc2c1C(=O)NC(C)(c1cc3cc(Cl)ccc3oc1=O)N2 (stereo not drawn), which growth is on record?
Answer: The growth was 7.1% (active).

Question: O=C(c1ccc(OCCN2CCOCC2)cc1)C1[C@H](c2ccc(Cl)cc2)[C@@H](c2ccccc2)NC12C(=O)Nc1ccc(Cl)cc12 (stereo partly drawn) was tested. Which growth did it give?
Answer: The growth was 35%.

Question: How did the growth turn out when CC(C)c1sc(NC(=O)c2cc(NC(=O)c3cc(NC(=O)c4nccn4C)cn3C)cn2C)nc1C(=O)NCCCN(C)C was run?
Answer: Its growth is 80.8%.

Question: Which growth does the source give for COc1c(F)ccc(C(=O)Nc2ccc3nc(NC(=O)C4CCCN(S(=O)(=O)c5ccc(Cl)cc5)C4)sc3c2)c1F (stereo not drawn) here?
Answer: The growth was 88%.

Question: O=C(N1c2ccccc2Sc2ccccc21)n1ccc2cccnc21 was tested. Which growth did it give?
Answer: Its growth is 73.6%.

Question: For Cn1cc(-c2cc(N)n3nc(-c4cn(C)c5ncc(Br)cc45)cc3n2)c2cc(Br)cnc21, which growth is on record?
Answer: Its growth is 39.5%.

Question: With CC1=C(C#N)C2=NNCC(c3ccccc3)=NN2C(c2ccccc2)=C1 as the compound, how does the growth read?
Answer: The growth was 113%.

Question: Which growth does the source give for C=C1CC[C@@H]2[C@]3(C)COC(c4cn[nH]c4-c4ccc(F)cc4)O[C@@H]3CC[C@@]2(C)[C@@H]1C/C=C1/C(=O)OCC1O (stereo partly drawn) here?
Answer: The growth was -39% (active).
